For twelve sequences, PBM binding z-score results are on record in the supplement of paper PMC6555819.

Common to all, as to experiment: PBM binding z-score (relative to random genomic background probes); higher = stronger binding; sequences stand for … in GC…GCGATTGACAGCGTAGAATGAAGG
Assay [1] concerns FXR:RXRa (NR concentration 270 nM, RXRa partner concentration 90 nM). The method, boiled down: (§1)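 Scanned fluorescence from custom Agilent 4×180K protein-binding microarrays was regression-normalized. Binding z-scores use random background probes as reference. Ligand-free nuclear receptor dimers were incubated on the arrays for 1 h and detected with antibodies against each partner (one per run).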

Assay [2] has as its system LXRa:RXRa (NR concentration 270 nM, RXRa partner concentration 90 nM). The method in brief: as §1
Assay [3] has as its system LXRa homodimer (NR concentration 270 nM). The method, boiled down:
as §1

Assay [4] deals with LXRb:RXRa (NR concentration 270 nM, RXRa partner concentration 90 nM). The method, boiled down:
as §1

The test system of assay [5] is LXRb homodimer (NR concentration 270 nM). The method in brief:
as §1

Assay [6] has as its system PPARa:RXRa (NR concentration 270 nM, RXRa partner concentration 90 nM). The method in brief:
as §1

For assay [7], the system named is PPARg:RXRa (NR concentration 180 nM, RXRa partner concentration 90 nM). The method in brief: as §1
In assay [8] the test system is PPARg:RXRa 270nM:90nM, anti-RXR (NR concentration 270 nM, RXRa partner concentration 90 nM). The method in brief:
as §1

The test system of assay [9] is PPARg:RXRa 30nM:10nM, anti-RXR (NR concentration 30 nM, RXRa partner concentration 10 nM). The method, boiled down:
as §1

The subject of assay [10] is PPARg:RXRa 90nM:30nM, anti-RXR (NR concentration 90 nM, RXRa partner concentration 30 nM). The method, boiled down:
as §1

Consider AGTTAAAGTTCACTAGGTAACGTAAGATTCAGCT, for which the PBM binding z-score in assay [1] turned out to be 4.84; in [2] it was 4.91; in assay [3], 3.45; in assay [4] it was 2.98; in assay [5], 1.1; in assay [6] it was 4.57. Also, the PBM binding z-score in assay [7] worked out at 6.24; in [8], 5.79; in assay [9], 2.62; in assay [10] it was 4.52.

Consider TCTAGTTGGTCACGGAGGTCACACTCGACGGGTA, for which the PBM binding z-score in assay [1] was found to be 3; in assay [2], 3.28; in assay [3], 2.58; in [4] it was 3.06; in assay [5] it was 0.84; in [6], 3.75. In addition, the PBM binding z-score in [7] came out at 2.84; in [8], 3.93; in assay [9], 3.54; in assay [10], 3.5.

With TCTTGAAGATCAACAGGAGGTTAAGAAAGATCGA, the PBM binding z-score in assay [1] was 0.539; in [2] it was 1.27; in assay [3] it was 0.226; in assay [4], 1.15; in [5], -0.64; in [6], 1.41. Further, the PBM binding z-score in assay [7] was -0.0399; in [8] it was 1.64; in assay [9], 2.92; in assay [10], 2.51.

On to TAGCCTAGGTTAGATCGGGCCAGTATACGCTATA, for which the PBM binding z-score in [1] is 0.436; in assay [2] it was -0.519; in [3], -0.629; in assay [4], -0.408; in [5] it was -0.862; in assay [6] it was -0.226. In addition, the PBM binding z-score is 0.102 in assay [7], -0.562 in assay [8], -0.333 in [9] and -0.187 in [10].

As to ATCTCTATGTAAAGTTCAGTGAAAGATCGATAGA, the PBM binding z-score came to 0.881 in assay [1]; 1.72 in assay [2]; 1.66 in [3]; 1.17 in assay [4]; 0.525 in [5]; 1.87 in assay [6]. The PBM binding z-score turned out to be 2.59 in assay [7], 3.76 in assay [8], 2.03 in [9] and 3.82 in assay [10].

In the case of CGTCCAAGCTCAAGGTCAGTGAAAGAGACTCGAA, the PBM binding z-score is 1.45 in [1]; 1.33 in assay [2]; 0.213 in assay [3]; 1.25 in [4]; -0.283 in assay [5]; 1.93 in [6]. Besides, the PBM binding z-score came to 0.495 in [7], 1.14 in assay [8], 0.132 in assay [9] and 0.792 in assay [10].

Regarding AGAAGGAGGTTAAGATCAGGGAAACAGAATACAT, the PBM binding z-score stood at 1.65 in assay [1]; 1.79 in [2]; 0.422 in assay [3]; 2.19 in [4]; 1.11 in [5]; 2.82 in assay [6]. In addition, the PBM binding z-score in assay [7] came to 1.84; in assay [8], 1.67; in assay [9] it was 0.855; in assay [10], 1.19.

In the case of CCGACTGGGGCTTAAGGTTACCATAAGCCAGCCC, the PBM binding z-score in [1] is 0.202; in assay [2] it was 1.84; in assay [3], -0.512; in assay [4], 0.703; in [5], -1.22; in assay [6], 0.992. The PBM binding z-score in assay [7] was 0.91; in assay [8], 1.99; in [9] it was -0.108; in assay [10], 1.29.

As for TCTAGCAGGCCAGAGGGTCAGTCAAGAGGTACGG, the PBM binding z-score was 0.425 in assay [1]; 0.152 in assay [2]; -0.884 in assay [3]; 0.413 in [4]; -1.51 in [5]; 1.35 in assay [6]. The PBM binding z-score in assay [7] was 0.768; in assay [8], 1.81; in [9] it was 1.49; in [10], 1.68.

For the sequence CGAACTAGTTCATCCAGGACAGTGAATACATTGA, the PBM binding z-score in [1] is 0.527; in [2], 0.53; in [3], 0.205; in assay [4], 0.693; in [5], -0.0526; in assay [6], 0.838. For the same sequence, the PBM binding z-score was 0.619 in assay [7], 0.145 in assay [8], 0.0881 in assay [9] and 0.329 in assay [10].

As for CCTACTGGGCCATCAGGTCATTAATATCAACGTT, the PBM binding z-score was 1.02 in [1]; 0.82 in [2]; 1.3 in assay [3]; 1.37 in assay [4]; -0.00307 in [5]; 2.46 in assay [6]. Besides, the PBM binding z-score in [7] worked out at 2.9; in [8] it was 3.3; in assay [9] it was 0.96; in assay [10] it was 3.01.

With GCTGCTAGGTCAACCGATGGTCAGCTAAAGCTCG, the PBM binding z-score in [1] was 3.72; in [2], 2.83; in assay [3] it was -0.00824; in assay [4], 1.67; in assay [5] it was -0.103; in assay [6] it was 3.53. The PBM binding z-score in [7] came out at 2.64; in [8], 3; in [9], 0.428; in assay [10], 1.82.
